SRC3 TRFRET art: counter-screen for PPARgamma SRC-3 recruitment agonists: TR-FRET artefact | 99,000 tested, 0.39% active | TR-FRET ratio at 8 µM | AID 1048 | PPARgamma/SRC-3 format; active compounds read high
TR-FRET SRC-2 ct: counter-screen for PPARgamma SRC-2 recruitment agonists: TR-FRET artefact | TR-FRET ratio at 8 µM | 200,000 tested, 0.4% active | active compounds read high
PPARg SRC1 recr: agonists of human PPARgamma SRC-1 coactivator recruitment | P37231 | PPARgamma-SRC-1 coactivator recruitment biochemical assay | activation, % at 8 µM | 200,000 tested, 0.41% active; in the data active = activation above about 19%
Target sequence (P37231 whole entry, looked up): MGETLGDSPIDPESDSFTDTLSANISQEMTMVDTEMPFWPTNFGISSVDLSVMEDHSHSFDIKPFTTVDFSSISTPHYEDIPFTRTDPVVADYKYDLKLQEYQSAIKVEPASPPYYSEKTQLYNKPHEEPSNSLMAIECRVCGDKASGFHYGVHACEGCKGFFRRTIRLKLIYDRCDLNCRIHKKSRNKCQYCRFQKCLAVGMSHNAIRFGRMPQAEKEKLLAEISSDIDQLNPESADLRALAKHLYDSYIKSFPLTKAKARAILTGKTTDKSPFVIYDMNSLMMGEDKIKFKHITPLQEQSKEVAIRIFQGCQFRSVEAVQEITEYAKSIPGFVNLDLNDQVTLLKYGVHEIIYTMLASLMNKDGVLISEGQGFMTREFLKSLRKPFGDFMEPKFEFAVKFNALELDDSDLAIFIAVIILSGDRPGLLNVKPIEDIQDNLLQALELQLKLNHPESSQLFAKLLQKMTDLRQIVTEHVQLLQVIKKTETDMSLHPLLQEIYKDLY
PPARg SRC3 recr: promotes SRC-3 coactivator recruitment by human PPARgamma; 200,000 tested, 0.26% active; activation, % at 8 µM; P37231; biochemical PPARgamma/SRC-3 coactivator recruitment assay; in the data active = activation above about 23%
PPARg SRC-2 ag: PPARgamma-driven SRC-2 recruitment agonism; P37231; PPARgamma LBD-SRC-2 recruitment, biochemical; activation, % at 8 µM; 200,000 tested, 0.34% active; AID 1032; in the data active = activation above about 22%
SRC1 TRFRET art: TR-FRET artefact, counter-screen to PPARgamma/SRC-1 agonist assay; TR-FRET detection artefact counter-screen, emission ratio; active compounds read high; TR-FRET ratio at 8 µM; 99,000 tested, 0.34% active; in the data active = TR-FRET ratio above about 2300
Each line names hits and unclear results; the compound was inactive in the other large screens. An excerpt weighted towards active compounds, which were near 0.84% of everything screened. Cut-off read from the data, not from the text of the source, unless noted: active = TR-FRET ratio above about 2000; inactive = the rest.

COC(=O)c1ccc(NC(=O)CNc2ccccc2)cc1	none
O=C(Cn1cnc2c(nnn2Cc2ccccc2F)c1=O)N1CCN(c2ccccc2)CC1	none (no result: SRC3 TRFRET art, SRC1 TRFRET art)
O=C(Nc1ccc2oc(-c3ccncc3)nc2c1)c1c(F)c(F)c(F)c(F)c1F	PPARg SRC1 recr 48 (no result: SRC3 TRFRET art, SRC1 TRFRET art)
COc1ccc(NC(=O)CSc2ccc3c4c(cccc24)C(=O)c2ccccc2-3)cc1	PPARg SRC3 recr 42.8 (no result: SRC3 TRFRET art, SRC1 TRFRET art)
Clc1ccc(-n2cc(COCc3ccccc3)nn2)cc1	none
CCOC(=O)CCNC(=O)Nc1ccc2nc(C)n(Cc3cccc(Cl)c3)c(=O)c2c1	TR-FRET SRC-2 ct 1989 (no result: SRC3 TRFRET art, SRC1 TRFRET art)
COC(=O)c1sc(NC(=S)NC(=O)c2ccccc2F)nc1C	TR-FRET SRC-2 ct 2016, SRC1 TRFRET art 2321
COc1ccc(NC(=O)CN2CCN(c3nc(-c4ccc(F)cc4)cs3)CC2)c(OC)c1	none
CCN(CC)c1ccc(C=Nc2cc(C)ccc2C)c(O)c1	PPARg SRC1 recr 21
Cc1cc2nc(-c3ccc(SCC(=O)Nc4ccc(S(=O)(=O)NC5CC5)cc4)nc3)[nH]c2cc1C	SRC3 TRFRET art 3182, TR-FRET SRC-2 ct 2456, SRC1 TRFRET art 2422
CC(C)c1ccc(C2CC(c3ccc(Br)cc3)=NN2C(N)=S)cc1 (stereo not drawn)	none
CN(C)c1ccc(N/C=C/C(=O)c2ccccc2)cc1	none (no result: SRC3 TRFRET art, SRC1 TRFRET art)
COc1cc(NC(C)=O)ccc1-c1cc2ccccc2oc1=O	none
CCn1c(=O)n(CCOC)c(=O)c2c3c(sc21)CCCC3	none (no result: SRC3 TRFRET art, SRC1 TRFRET art)
CC(=O)c1ccc(Nc2ccc(-c3ccccc3F)nn2)cc1	none
COc1ccc(/C=N/NC(=O)c2ccc(Br)cc2)c(OC)c1	none
COc1ccc(NC(=S)N2CCC(c3nc4ccccc4o3)CC2)c(OC)c1	none
COc1cc(CNCc2ccccn2)ccc1OCc1cccc(Cl)c1	none (no result: SRC3 TRFRET art, SRC1 TRFRET art)
Cc1cc(N2CCC(C(=O)NC3CCCCC3)CC2)nc(-c2ccccc2)n1	SRC3 TRFRET art 2155
Cc1cccc(N2CCN(C(=O)c3ccncc3)CC2C)c1 (stereo not drawn)	none (no result: SRC3 TRFRET art, SRC1 TRFRET art)
NC(CO)(CO)COCc1ccccc1	none
Cc1cc(C)nc(NC(=O)c2cc(-c3ccc(C)s3)nc3ccccc23)c1	SRC3 TRFRET art 2323
CC(Oc1ccccc1)C(=O)N=Nc1c(O)[nH]c2ccc(Br)cc12 (stereo not drawn)	none
C=CCNC(=O)COC(=O)COc1ccc(Cl)cc1	none
CCOc1ccc(C(CC(=O)O)NC(=O)C(Sc2ccccc2)c2ccccc2)cc1 (stereo not drawn)	none
CC(=O)c1ccc(NC(=S)NC(C)CCc2ccccc2)cc1 (stereo not drawn)	none
CC(C)CCSc1nc(N)c(C#N)cc1C#N	TR-FRET SRC-2 ct 2957 (no result: SRC3 TRFRET art, SRC1 TRFRET art)
COc1cc2c(cc1OC)C(c1cccs1)N(C(=S)NC(C)C)CC2 (stereo not drawn)	none
COC(=O)c1c(NC(=O)COC(=O)[C@@H](NS(=O)(=O)c2ccc(C)cc2)C(C)C)sc2c1CCC2	SRC1 TRFRET art 2338
CCOC(=O)CC1=NN(c2ccccc2)C(=O)/C1=C\c1ccc(OC)cc1OC	none
N#Cc1c(-c2ccccc2Cl)cc(-c2ccccc2)nc1Br	SRC3 TRFRET art 2059
Cc1c(C(=O)Nc2c(F)cccc2F)sc2ncnc(N3CCN(c4ccccc4)CC3)c12	SRC3 TRFRET art 2183
COc1cccc(C2C(C(=O)c3ccc(C)o3)=C(O)C(=O)N2CCCN(C)C)c1 (stereo not drawn)	none (no result: SRC3 TRFRET art, SRC1 TRFRET art)
CC(C)c1c(C#N)c(N)nc(SCC(=O)c2cc3ccccc3oc2=O)c1C#N	none
N/C(=N\OC(=O)COc1ccc2ccccc2c1Br)c1cccnc1	SRC1 TRFRET art 2331
N#Cc1cccc(NC(=O)COC(=O)c2ccccc2Sc2ccccc2C#N)c1	SRC3 TRFRET art 2131
COc1ccc(-c2csc(NNC3=NCCCCC3)n2)cc1	none
CN1/C(=C\C(=O)COc2ccc3c(c2)OCO3)C(C)(C)c2ccccc21	TR-FRET SRC-2 ct 2258 (no result: SRC3 TRFRET art, SRC1 TRFRET art)
CNC(=S)N1N=C(c2ccccc2)CC1c1ccccc1Cl (stereo not drawn)	SRC3 TRFRET art 2267
COC(=O)CC(c1ccc(OC)c(OC)c1)c1ccc(OC)c(OC)c1	none
O=C(O)C1CCC(Cn2c(SCc3cc(=O)n4cc(Br)ccc4n3)nc3ccsc3c2=O)CC1 (stereo not drawn)	SRC3 TRFRET art 2459
Cc1ccc(Sc2cnn(-c3ccccc3)c(=O)c2Cl)cc1	TR-FRET SRC-2 ct 2023 (no result: SRC3 TRFRET art, SRC1 TRFRET art)
COc1ccc(/C=C2/C(=O)N(c3nc4ccccc4s3)N=C2CSc2ccc(Cl)cc2)cc1	SRC3 TRFRET art 2197, SRC1 TRFRET art 2577

Screening results: PubChem BioAssay, The Scripps Research Institute Molecular Screening Center
